Experiments:
Assay in all cases: PBM binding z-score (relative to random genomic background probes); higher = stronger binding; sequences stand for … in GC…GCGATTGACAGCGTAGAATGAAGG
[1] = tested on: FXR:RXRa (NR concentration 270 nM, RXRa partner concentration 90 nM)
In short: (§1)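 Binding z-scores take random background probes as their reference. They come from custom Agilent 4×180K protein-binding microarrays incubated 1 h with ligand-free nuclear receptor dimers, with antibodies against each partner (one per run) detecting binding. Scanned fluorescence was regression-normalized.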

[2] = tested on: LXRa:RXRa (NR concentration 270 nM, RXRa partner concentration 90 nM)
In short: as §1

[3] = tested on: LXRa homodimer (NR concentration 270 nM)
In short: as §1

[4] = tested on: LXRb:RXRa (NR concentration 270 nM, RXRa partner concentration 90 nM)
In short: as §1

[5] = tested on: LXRb homodimer (NR concentration 270 nM)
In short: as §1

[6] = tested on: PPARa:RXRa (NR concentration 270 nM, RXRa partner concentration 90 nM)
In short: as §1

[7] = tested on: PPARg:RXRa (NR concentration 180 nM, RXRa partner concentration 90 nM)
In short: as §1

[8] = tested on: PPARg:RXRa 270nM:90nM, anti-RXR (NR concentration 270 nM, RXRa partner concentration 90 nM)
In short: as §1

[9] = tested on: PPARg:RXRa 30nM:10nM, anti-RXR (NR concentration 30 nM, RXRa partner concentration 10 nM)
In short: as §1

[10] = tested on: PPARg:RXRa 90nM:30nM, anti-RXR (NR concentration 90 nM, RXRa partner concentration 30 nM)
In short: as §1

[11] = tested on: PPARg:RXRa DBDmut IVT, anti-RXR (DBD mutation: RXRa K156A/R161A, NR concentration 270 nM, RXRa partner concentration 90 nM)
In short: as §1

[12] = tested on: PPARg:RXRa IVT, anti-PPARg (NR concentration 270 nM, RXRa partner concentration 90 nM)
In short: as §1

[13] = tested on: PPARg DBDmut:RXRa IVT, anti-PPARg (DBD mutation: PPARg1 K132A/R137A, NR concentration 270 nM, RXRa partner concentration 90 nM)
In short: as §1

[14] = tested on: PPARg DBDmut IVT, anti-PPARg (DBD mutation: PPARg1 K132A/R137A, NR concentration 270 nM)
In short: as §1

[15] = tested on: PPARg homodimer (NR concentration 180 nM)
In short: as §1

[16] = tested on: PXR:RXRa (NR concentration 270 nM, RXRa partner concentration 90 nM)
In short: as §1

[17] = tested on: PXR homodimer (NR concentration 270 nM)
In short: as §1

[18] = tested on: RARa:RXR (NR concentration 270 nM, RXRa partner concentration 90 nM)
In short: as §1

[19] = tested on: RARa homodimer (NR concentration 270 nM)
In short: as §1

[20] = tested on: RARb:RXRa (NR concentration 270 nM, RXRa partner concentration 90 nM)
In short: as §1

Sequence	PBM binding z-score [1]	PBM binding z-score [2]	PBM binding z-score [3]	PBM binding z-score [4]	PBM binding z-score [5]	PBM binding z-score [6]	PBM binding z-score [7]	PBM binding z-score [8]	PBM binding z-score [9]	PBM binding z-score [10]	PBM binding z-score [11]	PBM binding z-score [12]	PBM binding z-score [13]	PBM binding z-score [14]	PBM binding z-score [15]	PBM binding z-score [16]	PBM binding z-score [17]	PBM binding z-score [18]	PBM binding z-score [19]	PBM binding z-score [20]
ACCAGCAGGCCAAGTTTGGGTCACTCAAACAAAG	0.266	-0.108	-0.521	0.635	-0.887	1.31	-0.217	0.223	-0.767	-0.323	-0.512	0.814	-0.754	-1.36	0.25	0.747	-0.419	1.27	-0.97	1.89
TGAATGAGGTTATATGATCAGGGAACGTTGCAAA	1.85	1.48	-0.0351	1.25	0.134	2.97	1.44	1.76	1.05	1.45	1.01	1.63	0.22	0.825	0.489	1.04	0.00293	1.77	0.606	1.26
ATATGGAGGTTATCGGGTCATTCAGTTTGCGCAT	4.63	4.39	2.28	3.8	1.41	4.84	5.29	5	2.08	3.73	4.66	4.91	1.95	1.8	2.89	4.61	8.4	4.75	1.62	3.26
AACTCTAGGTAAAAGTTCAGTGAATCCCGAGGAT	1.13	1.42	1.21	0.973	0.00492	4.2	7.44	7.64	6.5	8.32	2.73	3.74	1.15	0.487	1.93	1.83	1.06	1.75	0.344	2.42
ATGTCTAGGTAACAAGTTCAGTGAAAGAGAGGAC	0.658	0.774	0.395	0.727	0.845	1.28	1.06	1.07	0.33	1.12	2.05	2.17	1.24	0.999	0.836	1.69	1.68	0.876	0.818	1.56
TCTTGTAGATGAACAGGAGGTTAAGAAAGATCGA	0.551	0.82	-0.0533	0.712	-0.35	0.923	0.119	1.32	2.89	2.02	1.53	0.277	0.804	0.789	0.0799	0.598	-0.154	0.883	0.212	0.279
GCGACTGGGGCAAAGCAGGTTACCATAAGGTTGG	1.14	0.088	-0.593	0.0291	-1.39	1.15	1.19	1.12	-0.898	0.47	4.62	3.61	-0.534	-0.872	-0.306	0.415	-0.59	0.0364	-0.818	0.93
TATACAGGGTCAAAGGCCAGAGAACGAATGTCGA	6.59	6.22	2.13	4.88	2.25	6.02	8.23	7.5	5.41	7.34	2.4	4.67	1.74	1.99	2.58	4.27	0.698	6.02	1.1	4.27
TCTTGTAGATCAATAGAGGTTAAAAAAGTGCGCT	0.88	4.42	1.13	2.5	0.00759	2.06	0.202	1.65	2.75	2.06	1.82	1.24	0.792	0.476	0.579	2.56	0.23	1.79	0.767	0.762
GCTCGGAGGACAAGGTCAGAGCTTTGTCCGTAGA	1.71	2.02	-0.543	1.29	-0.667	2.5	0.957	1.67	-0.521	0.794	-0.433	0.861	-1.56	-1.45	0.708	1.55	-0.264	2.24	-0.542	3.52
CGTACTAGGTCAGAACAGGACAGTGAAGGATGAT	1.43	1.05	0.203	0.274	-0.0494	2.29	4.39	3.35	1.31	2.31	6.87	6.46	1.58	0.904	1.06	1.05	0.324	1.26	0.637	3.05
ATCTCTAGGTAAAGTTCAGTGATAGATCGATAGA	1.49	1.95	1.88	1.14	1.34	2.39	3.59	4.16	2.3	3.88	2.28	2.44	1.4	1.48	1.9	1.92	1.96	1.35	1.69	2.71
ACTATTCGTTGACTTAGGGCAACCGATACGACGC	0.425	0.382	0.669	0.263	1.46	0.125	0.87	-0.0902	0.272	0.212	-0.214	0.623	1.11	1.54	0.718	0.152	0.211	0.392	0.76	0.866
GGAACGAGGGCTTTCGAGTTGATAGCATGGCGAT	-0.242	-0.418	-0.465	-0.655	-0.894	-0.173	0.0484	-0.127	-0.533	-0.499	0.386	-0.141	-0.402	-0.448	-0.921	0.129	-0.343	0.0983	-0.868	-0.36
CTACGAAGGTGAACAAGGTCGTTGATTACTATTC	1.63	1.54	0.18	1.91	-0.34	2.66	0.958	1.03	-0.0387	0.552	2.27	2.28	0.435	0.389	0.63	2.98	1.39	2.46	0.451	2.33
